Drawing on article PMC3218832, this text covers binding signal for 15 sequences.

Targets include RELARELA (p65 homodimer) (Homo sapiens, UniProt Q04206 1-307); p50p50 homodimer (Homo sapiens, UniProt P19838 7-356); RELB subunit;p50 subunit (Homo sapiens;Homo sapiens, UniProt Q01201;P19838 120-401;7-356).
Holding throughout (test): protein binding microarray; high values mean tight binding
What all share (details): dsDNA, one strand shown

The target in the next assay is T1, p52p52 homodimer (Homo sapiens, UniProt Q00653 4-332).
T1 sequence: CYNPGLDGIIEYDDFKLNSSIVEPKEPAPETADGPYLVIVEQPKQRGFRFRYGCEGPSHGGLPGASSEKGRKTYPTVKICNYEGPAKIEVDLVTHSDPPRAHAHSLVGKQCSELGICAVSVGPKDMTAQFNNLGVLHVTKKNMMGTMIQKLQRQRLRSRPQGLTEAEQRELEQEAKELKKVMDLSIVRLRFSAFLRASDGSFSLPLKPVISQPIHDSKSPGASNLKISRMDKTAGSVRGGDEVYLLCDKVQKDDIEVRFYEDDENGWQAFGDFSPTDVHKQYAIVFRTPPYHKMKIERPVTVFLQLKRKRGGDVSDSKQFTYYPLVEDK

Assay [1] deals with RELA (p65) subunit of heterodimer;p50 subunit (Homo sapiens;Homo sapiens, UniProt Q04206;P19838 1-307;7-356).
Assay [2] deals with RELA (p65) subunit of heterodimer;p52 subunit (Homo sapiens;Homo sapiens, UniProt Q04206;Q00653 1-307;4-332).
A further assay concerns the target T2, RELB subunit;p52 subunit (Homo sapiens;Homo sapiens, UniProt Q01201;Q00653 120-401;4-332).
T2 sequence 1: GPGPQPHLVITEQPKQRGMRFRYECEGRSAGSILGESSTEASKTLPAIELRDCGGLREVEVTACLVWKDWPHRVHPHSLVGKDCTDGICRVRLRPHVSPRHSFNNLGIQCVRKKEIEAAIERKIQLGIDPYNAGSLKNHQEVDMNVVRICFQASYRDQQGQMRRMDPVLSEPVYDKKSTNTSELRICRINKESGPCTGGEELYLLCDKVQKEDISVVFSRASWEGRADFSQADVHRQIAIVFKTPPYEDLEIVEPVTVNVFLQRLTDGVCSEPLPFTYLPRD
T2 sequence 2: T1 sequence

Assay [3] addresses C-Rel subunit;p50 subunit (Homo sapiens;Homo sapiens, UniProt Q04864;P19838 1-285;7-356).
Assay [4] addresses T3, C-Rel subunit;p52 subunit (Homo sapiens;Homo sapiens, UniProt Q04864;Q00653 1-285;4-332).
T3 sequence 1: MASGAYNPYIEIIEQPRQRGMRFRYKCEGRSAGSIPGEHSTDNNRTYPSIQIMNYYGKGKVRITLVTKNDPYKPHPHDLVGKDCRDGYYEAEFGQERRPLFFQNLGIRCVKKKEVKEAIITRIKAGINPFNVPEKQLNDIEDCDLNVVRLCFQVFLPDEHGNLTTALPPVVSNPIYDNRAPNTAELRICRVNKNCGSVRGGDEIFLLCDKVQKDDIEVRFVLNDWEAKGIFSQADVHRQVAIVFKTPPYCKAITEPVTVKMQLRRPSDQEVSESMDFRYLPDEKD
T3 sequence 2: T1 sequence

Sequence of RELARELA (p65 homodimer) (Q04206 1-307): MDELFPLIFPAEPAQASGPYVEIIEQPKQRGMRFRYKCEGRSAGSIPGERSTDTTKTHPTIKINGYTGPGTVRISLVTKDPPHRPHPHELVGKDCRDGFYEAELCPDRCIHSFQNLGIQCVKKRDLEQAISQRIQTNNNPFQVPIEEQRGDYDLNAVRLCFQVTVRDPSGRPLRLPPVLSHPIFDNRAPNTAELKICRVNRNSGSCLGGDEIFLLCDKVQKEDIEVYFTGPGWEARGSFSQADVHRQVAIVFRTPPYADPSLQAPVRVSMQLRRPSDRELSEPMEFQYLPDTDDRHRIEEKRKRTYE
Sequence of RELA (p65) subunit of heterodimer;p50 subunit (Q04206 1-307, chain 1 of 2): as the sequence (Q04206 1-307) above
Sequence of RELA (p65) subunit of heterodimer;p50 subunit (P19838 7-356, chain 2 of 2): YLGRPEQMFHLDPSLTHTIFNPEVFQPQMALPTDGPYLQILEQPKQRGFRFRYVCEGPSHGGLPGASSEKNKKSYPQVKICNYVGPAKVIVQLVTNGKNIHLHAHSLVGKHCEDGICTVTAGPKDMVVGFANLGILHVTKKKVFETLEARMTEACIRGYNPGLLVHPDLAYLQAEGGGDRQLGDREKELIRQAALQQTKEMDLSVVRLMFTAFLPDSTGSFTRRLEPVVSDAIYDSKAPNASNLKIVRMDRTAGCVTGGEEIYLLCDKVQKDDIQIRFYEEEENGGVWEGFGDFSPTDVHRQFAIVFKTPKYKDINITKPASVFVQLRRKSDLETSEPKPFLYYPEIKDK
Sequence of p50p50 homodimer (P19838 7-356): as the sequence (P19838 7-356, chain 2 of 2) above

For GAAGGCTCCCT, the binding signal with RELARELA (p65 homodimer) was -0.795 z-score; in the assay with p50p50 homodimer, -1.03 z-score; with p52p52 homodimer, -0.473 z-score; in assay [1], -0.74 z-score; in assay [2] it was -0.784 z-score; in the assay with RELB subunit;p50 subunit, -0.594 z-score. Further, the binding signal is -0.67 z-score with RELB subunit;p52 subunit, -1.02 z-score in assay [3] and -0.773 z-score in assay [4].
As to GAATGATCCCC, the binding signal in the assay with RELARELA (p65 homodimer) was -0.194 z-score; with p50p50 homodimer, 0.816 z-score; with p52p52 homodimer, 0.548 z-score; in [1], 0.936 z-score; in assay [2], 0.697 z-score; with RELB subunit;p50 subunit, 0.943 z-score. Further, the binding signal with RELB subunit;p52 subunit came out at 0.595 z-score; in assay [3], 0.665 z-score; in assay [4] it was 0.409 z-score.
On to AGGGAGTTCCT, for which the binding signal with RELARELA (p65 homodimer) was determined as 0.744 z-score; with p50p50 homodimer, 0.856 z-score; with p52p52 homodimer it was 1.12 z-score; in [1] it was 0.667 z-score; in assay [2], 0.798 z-score; with RELB subunit;p50 subunit it was 0.721 z-score. The binding signal with RELB subunit;p52 subunit worked out at 0.659 z-score; in assay [3], 0.315 z-score; in [4], 0.64 z-score.
Regarding CGGGTATTCCT, the binding signal was determined as 1.71 z-score with RELARELA (p65 homodimer); 0.73 z-score with p50p50 homodimer; 1.4 z-score in the assay with p52p52 homodimer; 0.593 z-score in [1]; 1.06 z-score in assay [2]; 0.353 z-score with RELB subunit;p50 subunit. Moreover, the binding signal is 0.712 z-score with RELB subunit;p52 subunit, 0.468 z-score in assay [3] and 1.22 z-score in assay [4].
Regarding AAGGGGCTCCT, the binding signal is -0.668 z-score in the assay with RELARELA (p65 homodimer); 0.769 z-score with p50p50 homodimer; 0.959 z-score in the assay with p52p52 homodimer; 0.032 z-score in [1]; 0.753 z-score in assay [2]; 0.344 z-score with RELB subunit;p50 subunit. The binding signal with RELB subunit;p52 subunit was 0.791 z-score; in assay [3], -0.103 z-score; in assay [4], 0.392 z-score.
With GGAAGAACCCC, the binding signal in the assay with RELARELA (p65 homodimer) was found to be 0.624 z-score; with p50p50 homodimer, 0.621 z-score; with p52p52 homodimer it was 0.666 z-score; in [1], 1.02 z-score; in [2], 1.03 z-score; with RELB subunit;p50 subunit, 0.343 z-score. The binding signal with RELB subunit;p52 subunit came to 0.678 z-score; in [3], 0.685 z-score; in assay [4], 0.755 z-score.
Take GAGGGCATCCC: the binding signal with RELARELA (p65 homodimer) was 0.359 z-score; with p50p50 homodimer, -0.785 z-score; with p52p52 homodimer, -0.256 z-score; in assay [1], -0.318 z-score; in assay [2] it was -0.398 z-score; with RELB subunit;p50 subunit it was -0.647 z-score. Also, the figures for the binding signal (with RELB subunit;p52 subunit; in assay [3]; in assay [4]) were -0.505 z-score, -0.179 z-score and -0.277 z-score, respectively.
In the case of CAAAATGCCCT, the binding signal with RELARELA (p65 homodimer) is 0.196 z-score; with p50p50 homodimer, -0.106 z-score; in the assay with p52p52 homodimer, -0.35 z-score; in assay [1], -0.0537 z-score; in assay [2], -0.15 z-score; with RELB subunit;p50 subunit, -0.464 z-score. For the same sequence, the binding signal with RELB subunit;p52 subunit is -0.38 z-score; in [3], -0.13 z-score; in assay [4], -0.0299 z-score.
With CAAAAACCCCT, the binding signal with RELARELA (p65 homodimer) is 1.05 z-score; with p50p50 homodimer, 1.47 z-score; with p52p52 homodimer it was 2.66 z-score; in assay [1], 1.84 z-score; in assay [2], 2.09 z-score; with RELB subunit;p50 subunit, 2.09 z-score. Further, the binding signal in the assay with RELB subunit;p52 subunit was 2.18 z-score; in assay [3], 1.37 z-score; in [4], 2.28 z-score.
Regarding GAGATGATCCT, the binding signal in the assay with RELARELA (p65 homodimer) was -0.876 z-score; with p50p50 homodimer it was -1.5 z-score; with p52p52 homodimer, -0.697 z-score; in assay [1], -0.978 z-score; in assay [2] it was -1.06 z-score; with RELB subunit;p50 subunit, -1.27 z-score. The binding signal with RELB subunit;p52 subunit was -1.16 z-score; in [3] it was -1.84 z-score; in [4], -1.11 z-score.
For the sequence CAAGTTCCCCT, the binding signal in the assay with RELARELA (p65 homodimer) amounted to 0.677 z-score; in the assay with p50p50 homodimer, 1.46 z-score; in the assay with p52p52 homodimer, 2.18 z-score; in assay [1] it was 1.97 z-score; in assay [2] it was 1.77 z-score; with RELB subunit;p50 subunit it was 2.27 z-score. Moreover, the binding signal with RELB subunit;p52 subunit stood at 2.14 z-score; in assay [3] it was 1.56 z-score; in assay [4], 1.84 z-score.
Take CAAAGCGTCCT: the binding signal is -0.639 z-score with RELARELA (p65 homodimer); -1.46 z-score with p50p50 homodimer; -0.572 z-score with p52p52 homodimer; -0.956 z-score in assay [1]; -0.873 z-score in assay [2]; -0.99 z-score in the assay with RELB subunit;p50 subunit. Besides, the binding signal in the assay with RELB subunit;p52 subunit is -0.804 z-score; in assay [3], -1.53 z-score; in assay [4] it was -0.973 z-score.
For the sequence AAGATCGTCCC, the binding signal with RELARELA (p65 homodimer) was 0.328 z-score; in the assay with p50p50 homodimer, 0.168 z-score; in the assay with p52p52 homodimer, 0.307 z-score; in [1], -0.197 z-score; in [2], -0.135 z-score; in the assay with RELB subunit;p50 subunit, 0.309 z-score. Further, the values for the binding signal (with RELB subunit;p52 subunit; in assay [3]; in [4]) were 0.078 z-score, 0.266 z-score and -0.166 z-score, respectively.
For CGATGACCCCT, the binding signal was -0.679 z-score in the assay with RELARELA (p65 homodimer); -0.0343 z-score in the assay with p50p50 homodimer; -0.125 z-score in the assay with p52p52 homodimer; -0.386 z-score in assay [1]; -0.154 z-score in assay [2]; -0.223 z-score with RELB subunit;p50 subunit. Moreover, the binding signal with RELB subunit;p52 subunit is -0.0567 z-score; in assay [3] it was -0.665 z-score; in [4], -0.266 z-score.
As for GAGAAGCCCCT, the binding signal with RELARELA (p65 homodimer) was -0.384 z-score; with p50p50 homodimer, 1.19 z-score; with p52p52 homodimer it was 1.26 z-score; in assay [1] it was 1.3 z-score; in assay [2], 1.14 z-score; in the assay with RELB subunit;p50 subunit, 1.22 z-score. Also, the results for the binding signal (with RELB subunit;p52 subunit; in [3]; in assay [4]) were 1.41 z-score, 0.87 z-score and 0.78 z-score, respectively.
